Of roughly 7,900 targets only a part is listed; those with a hit were picked by preference. About 0.6% of all pairs of compound and target were hits. A number with no mark means an inactive call.
Key:
Experiment in all cases: log2 fold change, soluble protein after heating vs DMSO (PISA); higher = thermal stabilisation; K562 cells, 10 uM, 30 min; active = over 0.2 and 3.5 SD of the protein, either way, in both replicates (recomputed)
[1] = compound: C1COCCN1CCN2C3=CC=CC=C3N=C2NC(=O)C4=CC(=CC=C4)[N+](=O)[O-] [IRAK-1-4 Inhibitor I]
How it was run: (§1)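 K562 cells (2×10^6 cells/mL) were treated with 10 μM compound for 30 min, and aliquots were heated for 3 min over 48°C-58°C. Pooled aliquots were extracted in PBS with 0.5% NP-40 at 4°C, and the supernatant after 21,000xg for 90 min was measured by TMTpro 16plex LC-MS/MS with channel sums equalised. Reported thermal stability, relative to control samples and from duplicates, is a log2 fold change.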

[2] = compound: C=CC(=O)N1CCC[C@@H](n2nc(-c3ccc(Oc4ccccc4)cc3)c3c(N)ncnc32)C1 [ibrutinib]
How it was run: as §1

[3] = compound: CC(=O)c1cnc2ccc(-c3cc(Cl)c(O)c(Cl)c3)nc2c1N[C@H]1CC[C@H](CN(C)C)CC1
How it was run: as §1

[4] = compound: CC(C)(C)Cn1c(N)nc2ccc(-c3[nH]c(C(C)(C)C)nc3-c3ccc(F)cc3)nc21 [ralimetinib]
How it was run: as §1

[5] = compound: CC(C)C1=C2N=C(C=C(N2N=C1)NCC3=CC=CC=C3)NCCCCCCN
How it was run: as §1

[6] = compound: CC(C)C[C@@H](C=O)NC(=O)[C@H](CC(C)C)NC(=O)[C@H](CC(C)C)NC(=O)OCc1ccccc1
How it was run: as §1

[7] = compound: CC(C)N(C[C@H]1O[C@@H](n2cnc3c(N)ncnc32)[C@H](O)[C@@H]1O)[C@H]1C[C@@H](CCc2nc3cc(C(C)(C)C)ccc3[nH]2)C1 [pinometostat]
How it was run: as §1

[8] = compound: CC1=C(C=C(C=C1)NC(=O)C2=CC(=CC=C2)C(C)(C)C#N)NC3=CC4=C(C=C3)N=CN(C4=O)C
How it was run: as §1

[9] = compound: CC1=C(C=C(C=C1)NC(=O)C2=CC(=CC=C2)N(C)C)NC(=O)C3=CC=C(C=C3)O
How it was run: as §1

[10] = compound: CC1=CC=C(C=C1)SC2=C3C=C(SC3=CN=C2)C(=O)N
How it was run: as §1

[11] = compound: CC1=NC(=CC=C1)C2=C(N=C(N2)C(C)(C)C)C3=CC4=NC=CN=C4C=C3
How it was run: as §1

[12] = compound: CCCS(=O)(=O)Nc1ccc(F)c(C(=O)c2c[nH]c3ncc(-c4ccc(Cl)cc4)cc23)c1F [vemurafenib]
How it was run: as §1

[13] = compound: CCCS(=O)(=O)Nc1ccc(F)c(C(=O)c2c[nH]c3ncc(Cl)cc23)c1F
How it was run: as §1

[14] = compound: CCCc1cc(C)[nH]c(=O)c1CNC(=O)c1cc(-c2ccnc(N3CCN(C)CC3)c2)cc2c1cnn2C(C)C
How it was run: as §1

[15] = compound: CCN(CC)Cc1ccc2cc(COC(=O)Nc3ccc(C(=O)NO)cc3)ccc2c1 [givinostat]
How it was run: as §1

[16] = compound: CCN(CCCOc1ccc2c(Nc3cc(CC(=O)Nc4cccc(F)c4)[nH]n3)ncnc2c1)CCOP(=O)(O)O [barasertib]
How it was run: as §1

[17] = compound: CC1=C(C(CC(=O)N1)C2=CC=C(C=C2)C(F)(F)F)C(=O)NC3=C(C=C4C(=C3)C=NN4)F
How it was run: as §1

[18] = compound: CC1=C(C2=C(C=C1)C(=O)C3=CC=CC=C3N2CCCN)C
How it was run: as §1

[19] = compound: CC(C)(O)CC(=O)NCCn1ccc2ncnc(Nc3ccc(Oc4cccc(C(F)(F)F)c4)c(Cl)c3)c21
How it was run: as §1

[20] = compound: CCCCN(Cc1ccc(C(=O)NO)cc1)C(=O)Nc1ccccc1 [Nexturastat A]
How it was run: as §1

Sequence of UniProt Q99758 (Q99758 whole entry, looked up): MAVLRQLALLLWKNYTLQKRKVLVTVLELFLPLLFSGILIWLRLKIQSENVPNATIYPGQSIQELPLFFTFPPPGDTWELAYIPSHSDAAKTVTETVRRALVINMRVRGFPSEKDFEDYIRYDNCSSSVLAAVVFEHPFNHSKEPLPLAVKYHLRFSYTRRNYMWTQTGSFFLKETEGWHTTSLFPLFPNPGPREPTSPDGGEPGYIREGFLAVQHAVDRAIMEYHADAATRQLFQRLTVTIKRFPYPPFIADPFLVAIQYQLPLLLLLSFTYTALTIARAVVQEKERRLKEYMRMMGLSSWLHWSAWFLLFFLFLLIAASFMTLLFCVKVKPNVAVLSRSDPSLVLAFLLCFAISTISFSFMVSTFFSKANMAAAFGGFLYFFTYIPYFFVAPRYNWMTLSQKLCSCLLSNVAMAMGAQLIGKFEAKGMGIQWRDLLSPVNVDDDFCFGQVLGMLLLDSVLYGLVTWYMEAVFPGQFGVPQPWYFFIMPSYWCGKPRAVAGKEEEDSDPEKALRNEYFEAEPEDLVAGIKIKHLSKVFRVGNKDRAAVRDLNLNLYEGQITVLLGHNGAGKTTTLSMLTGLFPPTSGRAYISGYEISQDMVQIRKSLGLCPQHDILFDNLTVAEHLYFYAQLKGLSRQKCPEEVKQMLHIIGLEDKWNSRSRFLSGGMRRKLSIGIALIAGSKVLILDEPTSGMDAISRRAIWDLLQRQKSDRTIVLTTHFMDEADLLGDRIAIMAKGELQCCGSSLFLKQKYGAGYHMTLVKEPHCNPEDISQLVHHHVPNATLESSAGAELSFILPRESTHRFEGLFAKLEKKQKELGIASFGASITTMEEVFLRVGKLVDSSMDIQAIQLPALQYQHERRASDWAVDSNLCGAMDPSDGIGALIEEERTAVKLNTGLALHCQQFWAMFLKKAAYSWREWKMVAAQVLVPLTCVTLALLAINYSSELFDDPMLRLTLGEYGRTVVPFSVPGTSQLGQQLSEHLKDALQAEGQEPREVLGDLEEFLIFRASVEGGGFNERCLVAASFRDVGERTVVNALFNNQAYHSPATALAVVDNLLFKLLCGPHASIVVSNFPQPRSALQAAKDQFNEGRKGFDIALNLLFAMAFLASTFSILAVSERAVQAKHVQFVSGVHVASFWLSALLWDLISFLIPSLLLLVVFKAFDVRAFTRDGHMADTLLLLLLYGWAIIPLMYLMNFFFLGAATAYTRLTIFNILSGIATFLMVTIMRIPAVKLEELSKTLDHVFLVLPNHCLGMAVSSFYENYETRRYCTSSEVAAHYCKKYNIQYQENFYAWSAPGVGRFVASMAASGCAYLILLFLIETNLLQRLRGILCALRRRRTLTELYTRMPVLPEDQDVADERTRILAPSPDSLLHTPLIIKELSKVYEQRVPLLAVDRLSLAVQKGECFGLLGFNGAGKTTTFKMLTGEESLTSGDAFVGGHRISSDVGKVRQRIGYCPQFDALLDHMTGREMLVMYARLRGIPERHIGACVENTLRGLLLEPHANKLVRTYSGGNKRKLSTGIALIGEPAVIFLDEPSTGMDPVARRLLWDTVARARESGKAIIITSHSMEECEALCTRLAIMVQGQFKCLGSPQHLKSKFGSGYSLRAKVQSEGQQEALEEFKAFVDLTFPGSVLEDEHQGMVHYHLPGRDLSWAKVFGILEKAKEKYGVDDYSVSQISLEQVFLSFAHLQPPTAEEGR
Sequence of UniProt Q99798 (Q99798 whole entry, looked up): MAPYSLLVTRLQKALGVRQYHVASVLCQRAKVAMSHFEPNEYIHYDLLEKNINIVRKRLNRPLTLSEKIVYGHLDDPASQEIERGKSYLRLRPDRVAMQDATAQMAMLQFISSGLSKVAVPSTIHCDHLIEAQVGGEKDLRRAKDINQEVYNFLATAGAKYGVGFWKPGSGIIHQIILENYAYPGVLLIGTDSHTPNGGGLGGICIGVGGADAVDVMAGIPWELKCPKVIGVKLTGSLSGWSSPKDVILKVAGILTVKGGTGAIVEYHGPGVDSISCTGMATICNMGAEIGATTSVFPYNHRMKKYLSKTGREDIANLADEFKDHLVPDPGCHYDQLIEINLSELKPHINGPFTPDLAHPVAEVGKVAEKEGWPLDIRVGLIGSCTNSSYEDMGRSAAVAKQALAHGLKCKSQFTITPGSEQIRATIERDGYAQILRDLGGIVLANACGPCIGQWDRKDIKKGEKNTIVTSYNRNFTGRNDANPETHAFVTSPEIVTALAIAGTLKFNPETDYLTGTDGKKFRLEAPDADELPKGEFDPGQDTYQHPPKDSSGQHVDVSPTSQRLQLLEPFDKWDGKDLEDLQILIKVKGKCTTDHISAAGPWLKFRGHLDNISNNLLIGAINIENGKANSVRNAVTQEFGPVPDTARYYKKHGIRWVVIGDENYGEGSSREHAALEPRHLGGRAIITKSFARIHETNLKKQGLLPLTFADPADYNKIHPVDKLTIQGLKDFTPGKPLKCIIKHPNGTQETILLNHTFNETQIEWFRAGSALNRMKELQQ
Sequence of UniProt O75882 (O75882 whole entry, looked up): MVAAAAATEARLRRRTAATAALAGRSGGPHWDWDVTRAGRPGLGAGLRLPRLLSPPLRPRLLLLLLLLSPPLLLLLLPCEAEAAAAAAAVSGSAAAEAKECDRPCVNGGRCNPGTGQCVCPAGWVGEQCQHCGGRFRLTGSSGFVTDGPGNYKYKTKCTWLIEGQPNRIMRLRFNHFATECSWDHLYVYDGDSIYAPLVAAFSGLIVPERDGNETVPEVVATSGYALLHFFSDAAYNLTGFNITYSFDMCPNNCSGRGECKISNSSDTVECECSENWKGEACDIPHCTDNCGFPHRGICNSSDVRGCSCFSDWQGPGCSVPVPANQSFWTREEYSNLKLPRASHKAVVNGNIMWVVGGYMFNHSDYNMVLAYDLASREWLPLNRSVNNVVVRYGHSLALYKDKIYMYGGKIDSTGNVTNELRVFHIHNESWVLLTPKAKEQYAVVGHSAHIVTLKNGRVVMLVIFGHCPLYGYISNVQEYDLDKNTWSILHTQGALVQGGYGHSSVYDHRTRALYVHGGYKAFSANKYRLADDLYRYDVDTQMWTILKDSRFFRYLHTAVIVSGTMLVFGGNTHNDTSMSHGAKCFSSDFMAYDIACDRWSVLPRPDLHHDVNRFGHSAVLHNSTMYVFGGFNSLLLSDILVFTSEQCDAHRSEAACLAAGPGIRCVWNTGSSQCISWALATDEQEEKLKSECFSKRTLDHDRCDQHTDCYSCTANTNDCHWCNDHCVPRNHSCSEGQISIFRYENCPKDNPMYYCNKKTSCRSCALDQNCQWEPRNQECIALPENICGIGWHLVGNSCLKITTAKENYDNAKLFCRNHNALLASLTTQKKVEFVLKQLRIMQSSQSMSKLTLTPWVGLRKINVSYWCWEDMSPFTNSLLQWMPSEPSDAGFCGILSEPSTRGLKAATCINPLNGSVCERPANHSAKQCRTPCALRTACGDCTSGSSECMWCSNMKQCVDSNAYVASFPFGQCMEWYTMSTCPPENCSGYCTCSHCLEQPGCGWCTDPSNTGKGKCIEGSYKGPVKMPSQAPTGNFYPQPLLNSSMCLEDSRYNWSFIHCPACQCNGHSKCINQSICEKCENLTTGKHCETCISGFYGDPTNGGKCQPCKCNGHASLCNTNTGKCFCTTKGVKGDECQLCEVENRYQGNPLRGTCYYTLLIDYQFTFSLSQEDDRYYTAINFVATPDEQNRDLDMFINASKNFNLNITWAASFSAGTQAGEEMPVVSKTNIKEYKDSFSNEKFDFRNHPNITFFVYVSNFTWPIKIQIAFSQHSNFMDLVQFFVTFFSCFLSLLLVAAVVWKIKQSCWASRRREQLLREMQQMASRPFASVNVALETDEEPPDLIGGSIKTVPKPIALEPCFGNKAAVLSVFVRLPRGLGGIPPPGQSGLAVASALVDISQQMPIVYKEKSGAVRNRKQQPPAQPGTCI
Sequence of UniProt Q9NXW9 (Q9NXW9 whole entry, looked up): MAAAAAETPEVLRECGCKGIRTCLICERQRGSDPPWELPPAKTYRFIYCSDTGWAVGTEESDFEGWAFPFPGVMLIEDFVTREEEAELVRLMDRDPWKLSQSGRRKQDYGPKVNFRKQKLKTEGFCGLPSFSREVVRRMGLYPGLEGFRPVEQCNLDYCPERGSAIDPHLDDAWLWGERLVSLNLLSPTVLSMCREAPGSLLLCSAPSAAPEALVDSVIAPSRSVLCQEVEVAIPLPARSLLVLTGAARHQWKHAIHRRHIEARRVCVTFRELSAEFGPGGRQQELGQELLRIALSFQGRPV
Sequence of UniProt Q15059 (Q15059 whole entry, looked up): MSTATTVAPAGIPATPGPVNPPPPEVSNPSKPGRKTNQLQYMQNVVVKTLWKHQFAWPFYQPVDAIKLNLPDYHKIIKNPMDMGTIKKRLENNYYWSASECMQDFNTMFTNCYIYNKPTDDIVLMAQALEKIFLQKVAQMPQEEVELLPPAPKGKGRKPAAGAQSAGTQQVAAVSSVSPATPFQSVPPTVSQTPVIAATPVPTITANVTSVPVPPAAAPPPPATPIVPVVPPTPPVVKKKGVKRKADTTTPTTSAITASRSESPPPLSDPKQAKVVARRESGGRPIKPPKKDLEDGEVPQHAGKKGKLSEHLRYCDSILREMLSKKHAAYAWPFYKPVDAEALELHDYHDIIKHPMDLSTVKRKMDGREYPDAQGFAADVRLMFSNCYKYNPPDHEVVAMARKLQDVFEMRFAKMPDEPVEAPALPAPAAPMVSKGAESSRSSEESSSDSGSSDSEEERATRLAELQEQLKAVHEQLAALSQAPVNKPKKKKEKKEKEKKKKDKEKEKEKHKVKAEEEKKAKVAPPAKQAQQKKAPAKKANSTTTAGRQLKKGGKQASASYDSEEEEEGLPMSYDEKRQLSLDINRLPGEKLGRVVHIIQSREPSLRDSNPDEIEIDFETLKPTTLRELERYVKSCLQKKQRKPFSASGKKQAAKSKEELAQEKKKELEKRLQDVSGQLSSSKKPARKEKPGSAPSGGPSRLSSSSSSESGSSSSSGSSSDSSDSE

| Target | log2 fold change [1] | log2 fold change [2] | log2 fold change [3] | log2 fold change [4] | log2 fold change [5] | log2 fold change [6] | log2 fold change [7] | log2 fold change [8] | log2 fold change [9] | log2 fold change [10] | log2 fold change [11] | log2 fold change [12] | log2 fold change [13] | log2 fold change [14] | log2 fold change [15] | log2 fold change [16] | log2 fold change [17] | log2 fold change [18] | log2 fold change [19] | log2 fold change [20] |
| --- | --- | --- | --- | --- | --- | --- | --- | --- | --- | --- | --- | --- | --- | --- | --- | --- | --- | --- | --- | --- |
| BDH2 (UniProt Q9BUT1) | -0.009 | 0.041 | -0.073 | -0.059 | 0.183 | 0.001 | 0.004 | -0.051 | -0.085 | 0.086 | 0.016 | 0.447 (active) | -0.077 | -0.019 | -0.033 | -0.019 | – | – | – | – |
| ADAMTS5 (UniProt Q9UNA0) | 0.064 | 0.127 | 0.036 | 0.141 | 0.088 | -0.009 | -0.03 | -0.171 | -0.022 | – | -0.164 | -0.095 | – | -0.572 | 0.222 | 0.02 | -0.015 | 0.025 | – | – |
| ACO2 (UniProt Q99798) | 0.023 | 0.025 | -0.016 | -0.019 | -0.058 | -0.022 | -0.033 | 0.071 | -0.063 | 0.012 | 0.035 | 0.055 | 0.027 | -0.003 | -0.014 | 0.037 | -0.049 | 0.076 | -0.068 | -0.073 |
| BRD8 isoform 2 (UniProt Q9H0E9) | 0.028 | 0 | 0.036 | -0.103 | -0.003 | 0.093 | 0.01 | -0.013 | -0.333 | -0.044 | -0.023 | 0.183 | 0.06 | – | -0.126 | -0.039 | – | -0.071 | 0.021 | -0.023 |
| BAD (UniProt Q92934) | 0.057 | 0.024 | -0.061 | -0.054 | -0.04 | -0.041 | 0.012 | -0.198 | 0.007 | -0.021 | -0.051 | -0.076 | -0.037 | 0.05 | -0.133 | -0.003 | 0.065 | – | 0.077 | -0.324 (active) |
| ATRN (UniProt O75882) | -0.084 | 0.083 | 0.012 | – | 0.033 | – | 0.079 | 0.037 | – | -0.034 | -0.061 | -0.026 | 0.054 | -0.003 | 0.026 | -0.09 | -0.08 | 0.044 | -0.02 | -0.135 |
| ABCA3 (UniProt Q99758) | -0.012 | -0.051 | -0.005 | -0.096 | -0.007 | -0.017 | 0.203 | -0.029 | 0.011 | -0.008 | -0.035 | -0.161 | -0.112 | – | 0.059 | 0.196 | – | 0.054 | -0.096 | -0.142 |
| ALKBH4 (UniProt Q9NXW9) | 0.009 | -0.126 | -0.07 | 0.017 | -0.086 | -0.033 | -0.065 | 0.071 | -0.008 | -0.015 | 0.019 | -0.048 | 0.032 | -0.015 | -0.05 | -0.016 | – | -0.11 | -0.12 | -0.125 |
| BRD3 (UniProt Q15059) | 0.163 | 0.037 | -0.032 | -0.136 | 0.152 | -0.065 | 0.143 | 0.261 | 0.008 | 0.035 | -0.003 | 0.198 | -0.048 | -0.017 | -0.842 (active) | -0.339 | 0.026 | 0.162 | – | – |

From the supplement of paper PMC10849652
